Results reported in PubChem BioAssay (EPA / NIEHS).
Active and inactive are the calls of the source. Rule for the calls: active = hit-call score of the fitted dose curve at least 0.9, where 1 is the maximum; inactive = score below 0.9.

How the values were obtained:
Settings in all cases: mRNA level, 48 h; actives raise or lower the signal
[1] = read-out: Glutathione S-Transferase (GSTA2), GSTA2 (gene 2939); test: LTEA_HepaRG_GSTA2: Life Technologies and Expression Analysis (LTEA) Assay for Glutathione S-Transferase (GSTA2) using HepaRG (AID 2283497)
Method in brief: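 Differentiated human HepaRG cells were exposed in duplicate for 48 h in serum-free induction medium, 8 points from 100 uM top in half-log steps, 0.5% DMSO. GSTA2 mRNA was measured by TaqMan qRT-PCR, normalized to ACTB, GAPDH and POLR2A; bidirectional fit versus DMSO.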

[2] = read-out: Glutamate-cysteine ligase catalytic (GCLC), GCLC (gene 2729); test: LTEA_HepaRG_GCLC: Life Technologies and Expression Analysis (LTEA) Assay for Glutamate-cysteine ligase catalytic (GCLC) using HepaRG (AID 2283498)
Method in brief: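 Differentiated HepaRG cells exposed 48 h in serum-free induction medium, eight-point half-log series topping at 100 uM in 0.5% DMSO, duplicates. GCLC mRNA by qRT-PCR normalized to ACTB, GAPDH and POLR2A, fitted bidirectionally versus DMSO.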

[3] = read-out: growth arrest and DNA damage 45 (GADD45G), GADD45G (gene 10912); test: LTEA_HepaRG_GADD45G: Life Technologies and Expression Analysis (LTEA) Assay for growth arrest and DNA damage 45 (GADD45G) using HepaRG (AID 2283499)
Method in brief: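 Differentiated human HepaRG cells, 48 h post-plating, exposed 48 h in serum-free induction medium to 8 half-log concentrations (top 100 uM, 0.5% DMSO) in duplicate. GADD45G mRNA measured by Fluidigm TaqMan qRT-PCR, normalized to ACTB, GAPDH, POLR2A; bidirectional fit versus DMSO.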

[4] = read-out: Glutamate-cysteine ligase regulatory (GCLM), GCLM (gene 2730); test: LTEA_HepaRG_GCLM: Life Technologies and Expression Analysis (LTEA) Assay for Glutamate-cysteine ligase regulatory (GCLM) using HepaRG (AID 2283500)
Method in brief: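 Differentiated human HepaRG cells exposed 48 h in serum-free induction medium to 8-point half-log concentrations (top 100 uM, 0.5% DMSO), in duplicate. GCLM mRNA quantified by qRT-PCR, normalized to ACTB, GAPDH, POLR2A; bidirectional fitting versus DMSO.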

[5] = read-out: Glutathione S-transferase M3 (GSTM3), GSTM3 (gene 2947); test: LTEA_HepaRG_GSTM3: Life Technologies and Expression Analysis (LTEA) Assay for Glutathione S-transferase M3 (GSTM3) using HepaRG (AID 2283501)
Method: (§1) LTEA_HepaRG is a cell based, multiplexed-readout assay that uses HepaRG, a human liver cell line, with measurements taken at 48 hours after chemical dosing on a 96-well plate.LTEA_HepaRG_GSTM3 is one of 102 assay component(s) measured in the LTEA HepaRG cell culture assay. It is a marker of Oxidative Stress.Data from the assay component LTEA_HepaRG_GSTM3 was analyzed into 1 endpoint. This assay endpoint, LTEA_HepaRG_GSTM3, was analyzed with bidirectional fitting relative to DMSO as the negative control and baseline of activity. Using a type of inducible reporter, measures of mRNA induction for gain or loss-of-signal activity can be used to understand regulation of transcription factor activity. To generalize the intended target to other relatable targets, this assay endpoint is annotated to the transferase intended target family, where the subfamily is alkyl and aryl transferase.
(§2) A total of 1060 chemcials from the ToxCast library were tested in eight-point concentration-response experiments. Cell culture and cytotoxicity assays were conducted at Thermo Fisher Scientific's Custom Services facility (Madison, WI). A single lot of human HepaRG cells (Thermo Fisher Scientific, Frederick, MD) was used for the cell culture experiments. 96-well format collagen type I coated plates of human HepaRG cells were prepared using established methods. Briefly, cryopreserved HepaRG cells were thawed, plated at a density of approximately 100,000 cells/well in HepaRG Thaw, Plate, and General Purpose media (HPRG770, Thermo Fisher Scientific), and incubated for 48 hours. […] Fluidigm's 96.96 Dynamic ArrayTM (Fluidigm, Amsterdam, the Netherlands) technology was used for gene expression analyses by quantitative reverse transcription polymerase chain reaction (qRT-PCR, performed by Quintiles/Expression Analysis, Durham, NC)89. […]

[6] = read-out: Heat shock 70 kDa protein 1 (HSPA1A), gene 3303; test: LTEA_HepaRG_HSPA1A: Life Technologies and Expression Analysis (LTEA) Assay for Heat shock 70 kDa protein 1 (HSPA1A) using HepaRG (AID 2283502)
Method in brief: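 Differentiated human HepaRG cells in serum-free induction medium were exposed in duplicate for 48 h to eight concentrations (top 100 uM, half-log steps, 0.5% DMSO). HSPA1A mRNA was quantified by qRT-PCR, normalized to ACTB, GAPDH and POLR2A, and fitted bidirectionally against DMSO.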

[7] = read-out: Hypoxia-inducible factor 1-alpha (Homo sapiens) (UniProt Q16665); test: LTEA_HepaRG_HIF1A: Life Technologies and Expression Analysis (LTEA) Assay for Hypoxia-inducible factor 1 (HIF1A) Trancription factor using HepaRG (AID 2283503);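 note: HIF1A transcript by TaqMan qRT-PCR normalized to ACTB GAPDH and POLR2A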
Method: as §1, with “plate.LTEA_HepaRG_HIF1A” for “plate.LTEA_HepaRG_GSTM3”, “Cell proliferation, survival, death.Data” for “Oxidative Stress.Data”, “LTEA_HepaRG_HIF1A” for “LTEA_HepaRG_GSTM3”, “LTEA_HepaRG_HIF1A,” for “LTEA_HepaRG_GSTM3,”, “dna binding” for “transferase”, “basic helix-loop-helix protein.” for “alkyl and aryl transferase.”
as §2

[8] = read-out: 3-Hydroxy-3-Methylglutaryl-CoA Synthase 2 (HMGCS2), HMGCS2 (gene 3158); test: LTEA_HepaRG_HMGCS2: Life Technologies and Expression Analysis (LTEA) Assay for 3-Hydroxy-3-Methylglutaryl-CoA Synthase 2 (HMGCS2) using HepaRG (AID 2283504)
Method in brief: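 Human HepaRG cells in serum-free induction medium were exposed in duplicate for 48 h to 8-point half-log series from 100 uM top in 0.5% DMSO. HMGCS2 mRNA measured by TaqMan qRT-PCR, normalised to ACTB, GAPDH, POLR2A; bidirectional fit versus DMSO.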

HGF (gene 3082) = test: LTEA_HepaRG_HGF: Life Technologies and Expression Analysis (LTEA) Assay for Hepatocyte Growth Facto (HGF) using HepaRG (AID 2283505)
Method in brief: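 Differentiated HepaRG cells in serum-free induction medium exposed 48 h in duplicate, 8 half-log concentrations from 100 uM in 0.5% DMSO. HGF mRNA by qRT-PCR, normalised to ACTB, GAPDH, POLR2A; bidirectional fitting.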

[9] = read-out: Insulin Like Growth Factor 1 (IGF1), IGF1 (gene 3479); test: LTEA_HepaRG_IGF1: Life Technologies and Expression Analysis (LTEA) Assay for Insulin Like Growth Factor 1 (IGF1) using HepaRG (AID 2283506)
Method in brief: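 Differentiated human HepaRG cells were dosed for 48 h in serum-free induction medium with 0.5% DMSO, eight half-log concentrations up to 100 uM, in duplicate. IGF1 mRNA was quantified by qRT-PCR normalized to ACTB, GAPDH, POLR2A; bidirectional fitting versus DMSO.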

Measured: outcome

Chain of Hypoxia-inducible factor 1-alpha (Homo sapiens) (Q16665 whole entry, looked up): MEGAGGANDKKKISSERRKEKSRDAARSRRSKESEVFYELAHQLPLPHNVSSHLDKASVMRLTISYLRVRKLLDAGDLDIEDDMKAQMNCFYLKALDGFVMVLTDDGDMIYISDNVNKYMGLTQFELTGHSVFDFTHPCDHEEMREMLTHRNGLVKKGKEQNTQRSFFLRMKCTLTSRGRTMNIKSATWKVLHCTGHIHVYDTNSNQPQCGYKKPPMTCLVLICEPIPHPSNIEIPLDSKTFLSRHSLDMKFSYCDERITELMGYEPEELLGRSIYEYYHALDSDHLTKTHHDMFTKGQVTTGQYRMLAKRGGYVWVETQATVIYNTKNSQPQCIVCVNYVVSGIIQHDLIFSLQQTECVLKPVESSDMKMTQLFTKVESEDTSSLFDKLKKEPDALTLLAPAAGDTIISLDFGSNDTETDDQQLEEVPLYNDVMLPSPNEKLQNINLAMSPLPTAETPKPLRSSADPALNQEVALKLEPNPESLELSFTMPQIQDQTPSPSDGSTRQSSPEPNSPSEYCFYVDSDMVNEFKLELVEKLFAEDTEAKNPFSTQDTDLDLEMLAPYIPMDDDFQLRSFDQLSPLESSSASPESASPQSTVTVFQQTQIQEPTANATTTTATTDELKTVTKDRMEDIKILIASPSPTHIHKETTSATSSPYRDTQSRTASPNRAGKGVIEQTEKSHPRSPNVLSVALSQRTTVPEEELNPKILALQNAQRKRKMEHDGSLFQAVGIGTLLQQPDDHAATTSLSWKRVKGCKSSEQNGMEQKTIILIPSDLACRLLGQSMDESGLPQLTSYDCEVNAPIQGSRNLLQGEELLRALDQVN

Cc1ccc([N+](=O)[O-])cc1N
inactive: all assays above

C1CNCCN1
inactive: all assays above

Nc1ccc(C(=O)O)cc1
inactive: all assays above
